Consider nine compounds from PubChem BioAssay (Tox21).

Results filed as inconclusive are left out. The source made the active and inactive calls. Unless noted, calls follow the shape of the dose curve; as a rule, active = well fitted curve in the direction sought with a large enough effect in the repeat runs; inconclusive = weak or mixed curves; inactive = no such curve, though single readings can be large; an effect the other way counts as inactive or inconclusive.

Assay [1] in a line: qHTS assay to identify aromatase inhibitors - cell viability counter screen (AID 743084).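 Also: cells stimulated with testosterone during compound exposure; nearly all actives have a fitted effect of over 55% in size.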 On the technique in general: qHTS replaces the single test concentration by a dilution series.
Assay [2] addresses Aryl hydrocarbon receptor (Homo sapiens) (UniProt P35869). Description: qHTS assay to identify small molecule that activate the aryl hydrocarbon receptor (AhR) signaling pathway (AID 743085). Also: nearly all actives have a fitted effect of over 15% in size. Also: potency is read from the fitted curve at half-maximal effect.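 As to activation: HG2L7.5c1 human HepG2 liver cells with stably integrated DRE-driven firefly reporter; series mostly up to about 70 µM.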 In short, it runs like this:
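Luminescence read-out: ONE-Glo reagent, 30 min at room temperature, in HG2L7.5c1 HepG2 reporter cells treated 24 h at 37C. Viability was measured beforehand by CellTiter-Fluor fluorescence after 30 min at 37C.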

A short description of assay [3]: qHTS assay to identify small molecule that activate the aryl hydrocarbon receptor (AhR) signaling pathway - cell viability counter screen (AID 743086).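 Also: HepG2 liver cells carrying the AhR DRE luciferase reporter; series mostly up to about 70 µM; nearly all actives have a fitted effect of over 45% in size.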 Put shortly:
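HepG2-AhR-luc (HG2L7.5c1) cells, 4000/well, treated 24 h at 37 C with compound; viability measured as CellTiter-Fluor fluorescence after 30 min in the same wells as the luciferase read.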

Assay [4] concerns the target Peroxisome proliferator-activated receptor gamma (Homo sapiens) (UniProt P37231). Description: qHTS assay to identify small molecule agonists of the peroxisome proliferator-activated receptor gamma (PPARg) signaling pathway (AID 743094; active = well fitted activation curve with a large enough effect in the signal ratio in the repeat runs, not every such curve was filed as active; the % refers to the signal ratio). In short, it runs like this: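 Compounds dissolved in DMSO were added to PPARg UAS-bla HEK293H cells for 17 h at 37C, and reporter expression was quantified by fluorescence intensity after 1 h with LiveBLAzer B/G FRET substrate.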

The target is the same in assay [5]. Description: qHTS assay to identify small molecule antagonists of the peroxisome proliferator-activated receptor gamma (PPARg) signaling pathway (AID 743191; calls by dose curve; also: series mostly up to about 63 µM; nearly all actives have a fitted effect of over 30% in size). Put shortly:
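GeneBLAzer PPARg UAS-bla HEK293H cells, 5 h post-plating, exposed to compounds 17 h at 37C. LiveBLAzer B/G FRET substrate added for 1 h at room temperature; beta-lactamase reporter read by fluorescence intensity.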

Assay [6] in a line: qHTS assay to identify small molecule antagonists of the peroxisome proliferator-activated receptor gamma (PPARg) signaling pathway - cell viability counter screen (AID 743194). Also: nearly all actives have a fitted effect of over 55% in size. To be noted: Potency: co-treated with 50 nM rosiglitazone. In short, it runs like this: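 Cytotoxicity counter screen in PPARg-bla HEK293H cells, same wells as reporter assay. Compounds plus 50 nM rosiglitazone (final) for 17 h at 37 C, then viability read by CellTiter-Glo luminescence.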

A short description of assay [7]: qHTS assay for small molecule agonists of the antioxidant response element (ARE) signaling pathway (AID 743202; active = well fitted activation curve with a large enough effect in the signal ratio in the repeat runs, not every such curve was filed as active; the % refers to the signal ratio). Put shortly: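 Agonist mode reporter screen: HepG2 cells with ARE-controlled beta-lactamase are incubated with test compounds for 16 h at 37 C, and beta-lactamase activity is measured as fluorescence of cleaved B/G FRET substrate.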
Assay [8] in a line: qHTS assay for small molecule agonists of the antioxidant response element (ARE) signaling pathway - cell viability counter screen (AID 743203; calls by dose curve; also: nearly all actives have a fitted effect of over 55% in size). In short, it runs like this:
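Following 16 hrs of compound treatment at 37C, HepG2 cells with an ARE-controlled beta-lactamase gene were lysed with CellTiter-Glo. Luminescence was read after 30 min at room temperature.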

Assay [9] is described as follows: qHTS assay for small molecule activators of the heat shock response signaling pathway - cell viability counter screen (AID 743209). Also: nearly all actives have a fitted effect of over 50% in size. In short, it runs like this:
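Readout: CellTiter-Glo luminescence, 30 min at room temperature. System: HSE-bla HeLa cells, 1500/well, plated overnight. Treatment: compounds in DMSO, 5 h at 37 C.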

A short description of assay [10]: qHTS assay to identify small molecule agonists of the peroxisome proliferator-activated receptor delta (PPARd) signaling pathway - cell viability counter screen (AID 743211). Also: nearly all actives have a fitted effect of over 55% in size. In short, it runs like this: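 Read-out: CellTiter-Glo luminescence, 30 min RT, measured in the same wells as the beta-lactamase reporter. Cells: GeneBLAzer PPAR delta UAS-bla HEK293H, 3000 cells/well, compound exposure 17 h at 37C.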

In assay [11] the target is Peroxisome proliferator-activated receptor delta (Homo sapiens) (UniProt Q03181). The experiment in a line: qHTS assay to identify small molecule agonists of the peroxisome proliferator-activated receptor delta (PPARd) signaling pathway (AID 743212; calls by dose curve). In short, it runs like this:
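Quantitative high-throughput agonist screen in a HEK293H beta-lactamase reporter line under UAS control. Compounds in DMSO, at 37 C. Fluorescence read after 2 h with FRET substrate at room temperature.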

Assay [12] can be described thus: qHTS assay to identify small molecule antagonists of the peroxisome proliferator-activated receptor delta (PPARd) signaling pathway - cell viability counter screen (AID 743213). Also: nearly all actives have a fitted effect of over 50% in size. Put shortly:
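PPARd-bla HEK293H cells (3000/well) got compound plus 300 nM L165041 agonist for 17 h at 37 C. Viability in the same wells came from CellTiter-Glo luminescence after 30 min at room temperature.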

Assay [13] is described as follows: qHTS assay to identify small molecule agonists of the farnesoid-X-receptor (FXR) signaling pathway - cell viability counter screen (AID 743218). Also: nearly all actives have a fitted effect of over 45% in size. Put shortly:
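Parallel cytotoxicity test: compound-treated (16 h, 37 C) HEK 293T FXR-bla reporter cells were lysed with CellTiter-Glo and luminescence recorded.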

The target in assay [14] is Vitamin D3 receptor (Homo sapiens) (UniProt P11473). Description: qHTS assay to identify small molecule agonists of the vitamin D receptor (VDR) signaling pathway (AID 743222; calls by dose curve). Put shortly: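 In VDR-bla cells, compound-induced beta-lactamase expression is quantified by FRET substrate fluorescence. Treatment lasts 16 h at 37C; substrate develops 2 h at room temperature.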

The target is the same in assay [15]. The experiment in a line: qHTS assay to identify small molecule antagonists of the vitamin D receptor (VDR) signaling pathway (AID 743223; active = well fitted inhibition curve with a large enough effect in the signal ratio in the repeat runs, not every such curve was filed as active; the % refers to the signal ratio). Put shortly:
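Beta-lactamase reporter read-out: FRET substrate fluorescence after 2 h at room temperature, following 16 h exposure of VDR-bla cells to test compound plus 3 nM (final) 1alpha,25-dihydroxyvitamin D3 agonist at 37C.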

Assay [16] is described as follows: qHTS assay for small molecule activators of the heat shock response signaling pathway (AID 743210; active = well fitted activation curve with a large enough effect in the signal ratio in the repeat runs, with a control signal flat, not every such curve was filed as active; the % refers to the signal ratio;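 also: HeLa cells with beta-lactamase reporter driven by heat shock elements; series mostly up to about 63 µM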). Put shortly: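 Quantitative high-throughput format using an engineered HeLa line in which heat shock response elements drive beta-lactamase; after 5 h with compound, cells received a B/G FRET substrate and fluorescence was read.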
Assay [17] can be described thus: qHTS assay to identify small molecule antagonists of the farnesoid-X-receptor (FXR) signaling pathway - cell viability counter screen (AID 743221; active = well fitted cell-killing curve with a large enough effect in the repeat runs, not every such curve was filed as active; also: nearly all actives have a fitted effect of over 50% in size). In short, it runs like this:
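HEK 293T FXR-bla cells, 5 h pre-incubation; compound + CDCA 50 uM final, 16 h, 37 C; beta-lactamase FRET read first, then CellTiter-Glo luminescence, 30 min RT.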

For assay [18], the target named is Peroxisome proliferator-activated receptor delta (Homo sapiens) (UniProt Q03181). Description: qHTS assay to identify small molecule antagonists of the peroxisome proliferator-activated receptor delta (PPARd) signaling pathway (AID 743215; active = well fitted inhibition curve with a large enough effect in the signal ratio in the repeat runs, not every such curve was filed as active; the % refers to the signal ratio;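 also: cells stimulated with agonist L165041 at 300 nM final during compound exposure; series mostly up to about 62 µM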). Put shortly: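 HEK293H UAS-bla, PPARd; agonist L165041 300 nM final with cpd in DMSO; 37 C 17 h; FRET substrate, RT 2 h; fluorescence intensity.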

Assay [19] deals with Bile acid receptor (Homo sapiens) (UniProt Q96RI1). The experiment in a line: qHTS assay to identify small molecule antagonists of the farnesoid-X-receptor (FXR) signaling pathway (AID 743217; active = well fitted inhibition curve with a large enough effect in the signal ratio in the repeat runs, not every such curve was filed as active; the % refers to the signal ratio). Put shortly: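 GeneBLAzer FXR-UAS-bla HEK 293T, CDCA-stimulated (50 uM final). Compound treatment 16 h, 37 °C. Detection: beta-lactamase cleavage of B/G FRET substrate, fluorescence.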

Assay [20] has the same target. The experiment in a line: qHTS assay to identify small molecule agonists of the farnesoid-X-receptor (FXR) signaling pathway (AID 743220; active = well fitted activation curve with a large enough effect in the signal ratio in the repeat runs, not every such curve was filed as active; the % refers to the signal ratio). Put shortly: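 Beta-lactamase reporter under UAS control in GeneBLAzer FXR HEK 293T cells (5000/well) measured with LiveBLAzer FRET substrate after 2 h at room temperature. Compound exposure lasted 16 h at 37C.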

Vitamin D3 receptor (Homo sapiens), sequence (P11473 whole entry, looked up): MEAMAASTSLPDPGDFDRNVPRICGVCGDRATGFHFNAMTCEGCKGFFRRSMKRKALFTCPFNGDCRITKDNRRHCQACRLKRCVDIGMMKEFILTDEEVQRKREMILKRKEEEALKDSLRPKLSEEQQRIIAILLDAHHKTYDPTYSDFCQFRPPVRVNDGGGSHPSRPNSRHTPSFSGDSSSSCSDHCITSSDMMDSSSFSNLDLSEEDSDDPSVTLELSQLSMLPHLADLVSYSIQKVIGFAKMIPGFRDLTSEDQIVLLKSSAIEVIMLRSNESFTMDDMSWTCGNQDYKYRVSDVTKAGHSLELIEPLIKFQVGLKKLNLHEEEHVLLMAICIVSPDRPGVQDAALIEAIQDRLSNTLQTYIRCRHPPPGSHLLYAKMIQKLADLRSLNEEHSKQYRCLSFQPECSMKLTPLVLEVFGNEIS
Peroxisome proliferator-activated receptor delta (Homo sapiens), sequence (Q03181 whole entry, looked up): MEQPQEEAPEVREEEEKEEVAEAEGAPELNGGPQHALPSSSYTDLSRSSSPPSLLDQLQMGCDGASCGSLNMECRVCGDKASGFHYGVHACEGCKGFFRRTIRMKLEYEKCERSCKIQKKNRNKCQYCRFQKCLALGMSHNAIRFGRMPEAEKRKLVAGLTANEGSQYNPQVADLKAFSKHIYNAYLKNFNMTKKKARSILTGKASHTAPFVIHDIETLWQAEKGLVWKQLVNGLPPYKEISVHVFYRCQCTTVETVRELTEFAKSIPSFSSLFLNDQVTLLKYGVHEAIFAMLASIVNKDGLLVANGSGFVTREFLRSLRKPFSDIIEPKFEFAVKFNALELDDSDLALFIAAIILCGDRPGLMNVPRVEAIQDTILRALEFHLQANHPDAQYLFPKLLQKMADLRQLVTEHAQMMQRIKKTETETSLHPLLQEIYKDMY
Aryl hydrocarbon receptor (Homo sapiens), sequence (P35869 whole entry, looked up): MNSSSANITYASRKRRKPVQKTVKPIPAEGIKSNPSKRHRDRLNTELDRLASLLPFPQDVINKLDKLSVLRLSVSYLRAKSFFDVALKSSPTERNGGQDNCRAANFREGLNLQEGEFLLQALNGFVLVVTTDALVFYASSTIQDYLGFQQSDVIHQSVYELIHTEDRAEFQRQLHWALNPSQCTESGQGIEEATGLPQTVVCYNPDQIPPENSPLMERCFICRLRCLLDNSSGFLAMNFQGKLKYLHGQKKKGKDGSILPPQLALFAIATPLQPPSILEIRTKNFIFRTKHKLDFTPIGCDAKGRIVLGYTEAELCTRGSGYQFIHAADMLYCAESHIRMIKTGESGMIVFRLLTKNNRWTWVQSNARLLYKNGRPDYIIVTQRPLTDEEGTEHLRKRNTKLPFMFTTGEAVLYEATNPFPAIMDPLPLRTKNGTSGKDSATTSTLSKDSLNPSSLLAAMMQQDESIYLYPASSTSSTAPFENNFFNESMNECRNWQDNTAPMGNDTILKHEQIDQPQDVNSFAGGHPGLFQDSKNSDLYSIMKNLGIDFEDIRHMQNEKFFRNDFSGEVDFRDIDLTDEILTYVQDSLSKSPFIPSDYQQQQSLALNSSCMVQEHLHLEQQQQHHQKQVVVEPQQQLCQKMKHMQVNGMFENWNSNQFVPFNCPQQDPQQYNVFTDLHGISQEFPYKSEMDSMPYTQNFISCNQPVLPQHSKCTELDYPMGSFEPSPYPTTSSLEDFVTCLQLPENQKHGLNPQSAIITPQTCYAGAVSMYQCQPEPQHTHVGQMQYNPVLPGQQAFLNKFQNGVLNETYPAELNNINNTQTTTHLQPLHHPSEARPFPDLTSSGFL
Bile acid receptor (Homo sapiens), sequence (Q96RI1 whole entry, looked up): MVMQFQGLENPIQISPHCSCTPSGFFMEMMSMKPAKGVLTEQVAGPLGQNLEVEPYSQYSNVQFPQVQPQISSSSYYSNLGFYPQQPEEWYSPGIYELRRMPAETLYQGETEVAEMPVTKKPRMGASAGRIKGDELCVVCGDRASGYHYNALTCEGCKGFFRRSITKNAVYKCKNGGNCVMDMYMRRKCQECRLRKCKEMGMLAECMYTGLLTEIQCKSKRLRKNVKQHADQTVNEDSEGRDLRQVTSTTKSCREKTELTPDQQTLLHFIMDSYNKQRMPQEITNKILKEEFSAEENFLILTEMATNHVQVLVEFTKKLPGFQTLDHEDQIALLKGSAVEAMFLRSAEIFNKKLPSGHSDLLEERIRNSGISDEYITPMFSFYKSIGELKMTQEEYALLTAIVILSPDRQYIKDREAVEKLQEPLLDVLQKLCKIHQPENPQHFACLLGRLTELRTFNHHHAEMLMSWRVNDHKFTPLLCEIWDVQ
Peroxisome proliferator-activated receptor gamma (Homo sapiens), sequence (P37231 whole entry, looked up): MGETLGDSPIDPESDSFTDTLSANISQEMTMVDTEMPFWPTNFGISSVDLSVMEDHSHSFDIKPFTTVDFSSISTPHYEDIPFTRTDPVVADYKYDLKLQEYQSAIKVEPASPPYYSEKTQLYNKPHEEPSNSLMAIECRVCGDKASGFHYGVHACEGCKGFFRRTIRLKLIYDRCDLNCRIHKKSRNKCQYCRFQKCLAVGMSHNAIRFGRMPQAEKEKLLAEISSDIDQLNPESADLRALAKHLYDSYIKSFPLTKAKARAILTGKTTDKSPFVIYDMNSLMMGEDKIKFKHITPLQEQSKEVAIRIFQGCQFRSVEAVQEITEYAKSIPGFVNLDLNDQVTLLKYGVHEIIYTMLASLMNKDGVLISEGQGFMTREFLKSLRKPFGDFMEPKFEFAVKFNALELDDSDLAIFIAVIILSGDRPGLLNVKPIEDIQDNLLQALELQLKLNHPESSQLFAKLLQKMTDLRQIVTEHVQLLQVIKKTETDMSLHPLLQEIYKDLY

As for `O=CNC(N1CCN(C(NC=O)C(Cl)(Cl)Cl)CC1)C(Cl)(Cl)Cl` (stereo not drawn), the Potency entry in assay [1], in [2], in [5], in assay [6], in assay [7] and in assay [8] was “inactive” throughout. For the same compound, the Potency entry in assay [9], in [10] and in assay [13] was “inactive” in each case. Also, the compound was classed as inactive in assay [3], in assay [4], in [11], in assay [12], in [14] and in assay [15].

With `CCOP(=S)(OCC)Oc1nc(Cl)n(C(C)C)n1`, the Potency result in assay [1], in [5], in [6], in assay [7], in [8] and in assay [9] was “inactive” each time. Moreover, the Potency entry in assay [10] and in assay [13] was “inactive” throughout. For the same compound, the Potency in [2] is 10.9 µM (active). For the same compound, the compound was classed as inactive in assay [3], in [4], in assay [16], in assay [17], in [14] and in [15].

For the compound `N#CC(O)c1ccccc1` (stereo not drawn), the Potency result in assay [1], in assay [2], in assay [5], in assay [6], in [7] and in assay [8] was “inactive” throughout. Also, the Potency entry in assay [9], in assay [10], in assay [19] and in assay [13] was “inactive” in each case. Moreover, the compound was classed as inactive in assay [3], in assay [4], in assay [16], in assay [11], in assay [12] and in assay [18]. The result in assay [20], in assay [17] and in assay [14] was inactive.

Regarding `COc1ccc(C(=O)N2CCCC2=O)cc1`, the Potency entry in [1], in [2], in [5], in [6], in assay [7] and in assay [8] was “inactive” in each case. The Potency result in [9], in assay [10] and in [13] was “inactive” in each case. Also, the outcome in [3], in assay [4], in [16], in assay [11], in assay [12] and in assay [17] was inactive. In addition, the compound was called inactive in [15].

For the compound `COP(=S)(OC)Oc1c(Cl)cc(C)cc1Cl`, the Potency entry in assay [1], in [5], in assay [6], in assay [7], in assay [8] and in [9] was “inactive” in each case. Besides, the Potency entry in [10] and in assay [13] was “inactive” throughout. Moreover, in assay [2], the Potency was 48.6 µM (active). Also, the result in [3], in assay [4], in assay [16], in assay [11], in [12] and in assay [17] was inactive. The compound was called inactive in [14] and in assay [15].

Regarding `O=NN1CCCCC1`, the Potency result in [1], in assay [2], in [5], in [6], in assay [7] and in [8] was “inactive” throughout. Besides, the Potency entry in [9], in [10] and in [13] was “inactive” throughout. In addition, the compound was called inactive in assay [3], in [4], in [16], in assay [12], in [18] and in assay [17]. Also, the outcome in assay [14] and in assay [15] was inactive.

With `N#CC(Cl)(Cl)Cl`, the Potency entry in assay [1], in assay [2], in assay [5], in [6], in assay [7] and in [8] was “inactive” throughout. For the same compound, the Potency entry in [10] and in assay [19] was “inactive” in each case. Besides, the outcome in assay [3], in [4], in assay [16], in assay [11], in assay [12] and in assay [18] was inactive. Further, in [17], the outcome was inactive.

Take `COC(=O)c1c(C(F)F)nc(C(F)(F)F)c(C2=NCCS2)c1CC(C)C`: the Potency entry in assay [1], in assay [2], in assay [5], in assay [6], in assay [7] and in [8] was “inactive” in each case. For the same compound, the Potency entry in assay [9] and in [10] was “inactive” throughout. Moreover, the result in assay [3], in assay [4], in [16], in assay [11], in assay [12] and in [18] was inactive. Also, the result in [17], in assay [14] and in assay [15] was inactive.

As for `N#CCNCC#N`, the Potency entry in assay [1], in assay [2], in [5], in [6], in assay [7] and in [8] was “inactive” each time. In addition, the Potency entry in [9], in [10] and in [13] was “inactive” in each case. In addition, the call in assay [3], in [4], in assay [16], in assay [11], in [12] and in [18] was inactive. In addition, the outcome in assay [17] and in [14] was inactive.
